The campaign covered roughly 360,000 compounds. About 3,700 (1%) were called active. The sample holds actives, similar compounds and a random draw of the others, so the mix is not that of the screen. A number with no mark means an inactive call. Rule as the data show it: active = activation above about 30%; inactive = the rest.

Chain of D(1A) dopamine receptor (Homo sapiens) (P21728 whole entry, looked up): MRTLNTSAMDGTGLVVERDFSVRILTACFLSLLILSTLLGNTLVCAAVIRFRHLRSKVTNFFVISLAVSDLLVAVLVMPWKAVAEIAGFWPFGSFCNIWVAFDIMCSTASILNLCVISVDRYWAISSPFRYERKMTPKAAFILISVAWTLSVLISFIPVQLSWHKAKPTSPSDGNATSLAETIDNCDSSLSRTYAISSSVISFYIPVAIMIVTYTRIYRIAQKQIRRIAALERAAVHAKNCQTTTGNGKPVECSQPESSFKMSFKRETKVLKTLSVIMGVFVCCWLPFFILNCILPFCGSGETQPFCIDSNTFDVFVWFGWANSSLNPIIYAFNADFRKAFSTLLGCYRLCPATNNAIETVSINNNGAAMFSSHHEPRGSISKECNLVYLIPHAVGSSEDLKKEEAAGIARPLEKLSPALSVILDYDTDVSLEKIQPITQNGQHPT

This assay has as its target D(1A) dopamine receptor (Homo sapiens) (UniProt P21728). Put plainly: Allosteric Agonists of the Human D1 Dopamine Receptor: qHTS. Also: 0% is about no effect. Conditions: HEK293 T-REx D1 cells, calcium flux, agonist mode; at 2 µM; active compounds read high. The text has this: NIH Chemical Genomics Center [NCGC] NIH Molecular Libraries Probe Centers Network [MLPCN] MLPCN Grant: NS064831-01 Assay Submitter (PI): David Sibley Dopamine receptors (DARs) are involved in the etiology and/or therapy of a number of neuropsychiatric and endocrine disorders. For instance, all receptor-based antiparkinsonian drugs work via stimulating the D1 DAR subtype whereas all FDA-approved antipsychotic agents are antagonists of this receptor. […] There are three different types of allosteric modulators that we are seeking, two of which will stimulate or augment receptor signaling, allosteric agonists and potentiators, while the third, allosteric antagonists, will attenuate receptor signaling. The present primary screening assay measures compound agonism by tracking calcium flux in a […], inducible Hek293 Trex D1 cell line.
Freshly passaged cells are plated in 1536 well black, clear bottom plates at a density of 4000 cells/well in 3 ul of complete media containing 1x tetracycline inducer. After an overnight incubation at […] in 5% CO2, cells are loaded with 2 ul of the no wash Calcium Assay Kit (ABD Bioquest) and incubated at room temperature for 30 to 90 minutes. Agonist read: A 10 cycle (1 second/cycle) baseline measurement is taken and then the FDSS online 1536 pintool delivers 23 nl of compound library (as well as dopamine controls) to the plate. The plate is measured for kinetically at 1 cycle/sec for 180 seconds and is considered to be the agonist portion of the assay (eg, compounds which activate a positive calcium response during this portion are flagged as potential agonists). Following the 180 second read, 1 ul of either an EC20 (positive modulation assay) or EC80 (negative modulation assay) is delivered by an onboard pipette head. Measurements are taken kinetically for an additional 180 seconds.
For the compound `COc1ccc(C2=NOC(C(=O)NCc3ccco3)C2)cc1OC` (stereo not given), the activation was 1.23%. The same measure for `COc1ccc(CNC(=O)C2CC(c3ccc(C(F)(F)F)cc3)=NO2)cc1` (stereo not given): 16.3%. As for `O=C(NCc1cc(C(F)(F)F)cc(C(F)(F)F)c1)C1CC(c2cccc(F)c2)=NO1` (stereo not given), the activation was 44.2% (active). The same measure for `Cc1ccc(N(CC(=O)NCc2ccc(Cl)cc2)S(=O)(=O)N(C)C)cc1`: -0.642%.

For the compound `Cn1c(=O)c(C(=O)O)nn(-c2ccccc2)c1=O`, the activation was 1.73%. Consider `COc1cccc(NC(=O)CSC2=Nc3ccccc3C3=NC(CC(=O)NC4CCCCC4)C(=O)N23)c1` (stereo not given), for which the activation was 0.2%. For the compound `CCCN(CCC)C(=O)C1CCCN(c2ncnc3c2nc2n3CCCCC2)C1` (stereo not given), the activation is -0.793%. The same measure for `COc1ccc(NC(=O)N2CCCn3nc(C)cc32)cc1OC`: -0.666%; for `Cc1cccc(-c2nc(CS(=O)CC(=O)NC(C)CCc3ccccc3)c(C)o2)c1` (stereo not given): 33.5% (active); for `COc1ccc(CNC(=O)CS(=O)Cc2nc(-c3cccc(C)c3)oc2C)cc1` (stereo not given): 3.98%. The result for `Cc1ccc(-c2nc(CS(=O)CC(=O)NC3CCCC3)c(C)o2)cc1` (stereo not given) reads -0.511%. For the compound `Cc1ccc(-c2nnc(Nc3cccc(Br)c3)c3ccccc23)cc1S(=O)(=O)NCC1CCCO1` (stereo not given), the activation is 3.26%. For the compound `Cc1nc2c(c(=O)n1Cc1ccco1)c1nc3ccccc3nc1n2Cc1ccccc1`, the activation is 0.836%. The result for `Cc1cc(OCC(=O)N(C)c2c(N)n(Cc3ccccc3)c(=O)[nH]c2=O)c(C(C)C)cc1Cl` reads -0.311%; that for `Cc1cc2nc3c(=O)n(Cc4ccccc4)c(=O)[nH]c3nc2cc1N`, 368% (active). The result for `CCOCCCNC(=O)c1c(NC(=O)Cc2coc3ccc(C)cc23)sc2c1CCC2` reads 6.68%; that for `Cc1ccc2nc(/C(C#N)=C/c3ccccc3F)[nH]c2c1`, -1.08%; that for `Cc1ccc2nc(/C(C#N)=C/c3ccc(-c4ccc(C(=O)OC(C)C)cc4)o3)[nH]c2c1`, 165% (active). `CCOC(=O)c1ccc(-c2ccc(/C=C(\C#N)C(=O)Nc3ccc(C)cc3)o2)cc1`: the activation is 6.86%.

Regarding `O=C(Nc1c(C(=O)N2CCN(c3ccc(F)cc3)CC2)oc2ccccc12)c1ccco1`, the activation was 3.39%. The result for `COC(=O)c1cc(S(=O)(=O)N2CCN(c3cc(Cl)ccc3C)CC2)c[nH]1` reads 6.55%; that for `CN=C1S/C(=C\c2ccc(Sc3ccc(Cl)cc3)o2)C(=O)N1C`, -0.0809%. The result for `O=C(O)C(c1ccccc1)N1C(=O)/C(=C\c2ccc(-c3cccc(Cl)c3)o2)SC1=S` (stereo not given) reads 33.5% (active).

In the case of `O=C(NC(=S)Nc1cc(C(F)(F)F)ccc1N1CCOCC1)c1ccc(-c2cccc(Cl)c2)o1`, the activation is 4.39%. The result for `Cc1cc(OCC(=O)Nc2ncn[nH]2)c(C)c(C)c1Br` reads 1.36%. The same measure for `Cc1c(CCOC(=O)CC23CC4CC(CC(C)(C4)C2)C3)sc[n+]1Cc1ccc([N+](=O)[O-])cc1`: 35.6% (active); for `COCC(C)NS(=O)(=O)c1ccc(N2CCCCS2(=O)=O)cc1` (stereo not given): 3.35%. Take `CCc1nnc(SCC(=O)Nc2cc(OC)ccc2OC)nc1CC`: the activation is 0.834%.

`Cc1ccccc1OCCC(=O)OCC(=O)NC(C)c1ccccc1` (stereo not given): the activation is 1.35%. The same measure for `Cc1ccc(O)c(NC(=S)NC(=O)COc2ccc(Br)cc2)c1`: 54.2% (active).

Consider `CCN(CC)C(=O)CSc1nc2cc3c(cc2c(=O)n1CCCC(=O)NCc1ccc2c(c1)OCO2)OCO3`, for which the activation is 0.699%. The result for `CCOc1ccc(N(Cc2ccccc2)C(=O)c2nc(S(C)(=O)=O)ncc2Cl)cc1` reads 1.14%.

With `CC(C)C(=O)Nc1nc2c(s1)CC(C(C)(C)C)CC2` (stereo not given), the activation was 1.03%. The result for `Cc1nc(C(=O)Nc2ccc(Cl)cc2)sc1C1(C)CC(c2ccccc2)=NO1` (stereo not given) reads 6.69%; that for `CCOc1cc(CNC(=O)c2sc3ncnc(N(C)C4CCCCC4)c3c2C)ccc1OC`, 2.38%; that for `O=C(Nc1ccccc1C(F)(F)F)c1cc(-c2ccc(O)cc2)on1`, 76.6% (active).

For `O=S(=O)(c1ccc2c(c1)OCCCO2)N1CCN(S(=O)(=O)c2c(F)cccc2F)CC1`, the activation is 7.42%.

In the case of `Cc1ccccc1OCC(=O)Nc1c(C(=O)Nc2ccccc2F)oc2ccccc12`, the activation is 20.7%. On to `O=C(c1ccc(Cl)cc1)n1cnc2ccccc21`, for which the activation is 1.83%.

For `O=C(CCc1nc(CN2CCN(S(=O)(=O)c3ccc(Cl)cc3)CC2)no1)N1CCCCC1`, the activation is 12.7%. The result for `COCc1nc2ccccc2n1Cc1ccccc1Br` reads 30.7% (active). The result for `Cc1ccc(C(=O)Nc2sc(Cc3ccc4c(c3)OCO4)c(C)c2C(N)=O)cc1` reads -1%; that for `C=CCC(NC(=O)Cc1ccccc1)C(=O)NCCC` (stereo not given), -1.62%.

In the case of `Cc1cc2c(s1)c1cnn(Cc3c(F)cccc3Cl)c(=O)c1n2C`, the activation is 0.794%. The same measure for `CCOc1ccc(C(=O)NC2CCN(C(=O)Nc3ccccc3OC)CC2)cc1`: 0.137%. On to `O=C(CCNS(=O)(=O)c1ccccc1)NCCSc1ccc(Br)cc1`, for which the activation is 11.3%. `Cc1cc2c(s1)c1cnn(Cc3cc(F)c(Cl)cc3Cl)c(=O)c1n2C`: the activation was -0.162%.

In the case of `Cc1ccc(-n2c(SCC(=O)Nc3cccc(F)c3)nc3c(oc4ccccc43)c2=O)cc1C`, the activation is 4.64%. The same measure for `Cc1nn(C)cc1N1C(=O)c2cccc3c(N)ccc(c23)C1=O`: 244% (active); for `COc1ccc(CCNC(=O)CCCCn2c(=O)c3ccccc3n(Cc3ccccc3C)c2=O)cc1OC`: 13.8%. Take `O=C(CSc1nc2c(c(=O)[nH]1)CN(Cc1ccc(F)cc1)CC2)Nc1ccccc1Cl`: the activation was 3.05%.

Turning to `Cc1cccc(C(=O)Nc2ccc(-c3nc4ccccc4s3)c(C)c2)c1`, the activation is 6.34%. The result for `CCOC(=O)c1c(C)oc2nc(C)nc(N(CC(C)C)CC(C)C)c12` reads 5.8%. With `COCCNc1nc(N)c([N+](=O)[O-])c(N2CCCCCC2)n1`, the activation was 2.99%. With `CC(C)c1ccc(NC(=O)Cn2c3ncccc3c(=O)n2-c2ccccc2)cc1`, the activation was 2.49%. For `C#CC(C)(CC)NC(=O)Cn1nnc(-c2ccc(OCc3c(F)cccc3Cl)cc2)n1` (stereo not given), the activation is 3.62%.

On to `Cc1ccc(Cl)cc1NC(=O)CSc1nc2ccccc2nc1Cc1ccccc1`, for which the activation was 3.58%. As for `COc1cc(CNCc2ccc(OC)c3ccccc23)cc(OC)c1OC`, the activation is 36.9% (active). With `COc1ccc(-c2nc3ccc(C(=O)NCc4ccc(C)cc4)cc3nc2-c2ccc(OC)cc2)cc1`, the activation was -0.317%.

As for `CN(Cc1nc2ccccc2c(=O)[nH]1)Cc1cc(=O)oc2ccc3ccccc3c12`, the activation is -0.344%. The result for `CS(=O)(=O)c1ccc(-c2nnc(NC(=O)c3ccc4c(c3)OCCO4)o2)cc1` reads 2.14%; that for `CCOC(=O)c1ccc(NC(=O)C2CC(=O)N(c3ccc(C(C)C)cc3)C2)cc1` (stereo not given), 0.0656%; that for `CCc1ccc(C2CC(=O)c3c([nH]c(C(=O)OCc4ccc(C)cc4)c3C)C2)cc1` (stereo not given), 3.18%. The result for `CCCn1c2ccccc2c2cnn(CC(=O)NCC3CCN(Cc4ccc(C)cc4)CC3)c(=O)c21` reads 32% (active); that for `CCCn1c2ccccc2c2cnn(CC(=O)NCCCOC(C)C)c(=O)c21`, -0.0904%. As for `O=C(COC(=O)Cc1ccccc1F)NCCc1ccccc1`, the activation is 2.43%. As for `O=S(=O)(NCCc1nnc2ccc(SCc3ccc(Cl)cc3Cl)nn12)c1ccccc1`, the activation is 1.47%.

For `CCc1ccccc1NC(=O)c1ccc(F)c(S(=O)(=O)NC2CCCCCC2)c1`, the activation was -1.43%. On to `O=C(N1CCOCC1)N1CCOCC1`, for which the activation was 2.44%.

As for `CCOC(=O)c1c(NC(=S)Nc2ccccc2)sc2c1CCN(C)C2`, the activation was 32.3% (active). Consider `COc1ccc(-n2ccnc(NCCc3ccc(Cl)cc3)c2=O)cc1OC`, for which the activation is 1.51%. On to `CCCC12CN3CC(C)(CN(C1)C3c1ccccc1Cl)C2=O` (stereo not given), for which the activation is -0.996%. As to `Cc1ccc(C(=O)OCC(=O)Nc2ccc(Cl)cn2)cc1S(=O)(=O)N1CCOCC1`, the activation is 5.99%.

With `Oc1ccc(Cl)cc1C1C=C(c2ccc3c(c2)OCO3)NC(c2ccc(F)c(Br)c2)N1` (stereo not given), the activation is 16.4%. Turning to `O=C(Cc1nc2ccccc2[nH]c1=O)c1ccc(Cl)cc1`, the activation was 69.4% (active). `Cn1nnnc1Sc1ncnc2scc(-c3ccccc3[N+](=O)[O-])c12`: the activation is 1.58%. For the compound `CCOc1ccccc1NC(=O)Cn1c(=O)n(Cc2ccco2)c(=O)c2sc3ccccc3c21`, the activation is 0.44%. Take `Cc1noc(C)c1-c1ccc2ncnc(NC(C)c3ccco3)c2c1` (stereo not given): the activation is -0.27%. Turning to `COC(=O)C[n+]1cccc2ccccc21`, the activation was 87.9% (active).

With `CCCCN(CC)C(=O)c1ccc2c(c1)OCO2`, the activation is 4.54%. The result for `COc1cc(OC)c(NC(=O)C2CCCN2C(=O)OCc2ccccc2)cc1Cl` (stereo not given) reads -0.285%; that for `Cc1cccc(NC(=O)Cn2nc(-c3ccc(Cl)cc3)c3ccccc3c2=O)c1`, 35.9% (active).

For `O=C(CCCN1CCc2[nH]c3ccc(F)cc3c2C1)c1ccc(F)cc1`, the activation is 56.3% (active). With `CCC(C(=O)Nc1ccc(C(C)C)cc1)c1ccccc1` (stereo not given), the activation was 75.7% (active). The result for `CCOC(=O)N1CCc2c(sc3c2c(=O)n(-c2ccc(CC)cc2)c(=O)n3C)C1` reads -0.644%. With `CCOc1ccc(-c2cc(C)n3nc(C(=O)Nc4ccc(C)c(C)c4)cc3n2)cc1`, the activation was 0.877%. The same measure for `Cc1ccccc1CSc1nnc(-c2ccccc2)c(=O)[nH]1`: 0.158%. For `COc1ccccc1NC(=O)C(=O)c1cc(C)n(-c2ccccc2F)c1C`, the activation is 1.84%. As for `O=C(O)CCS(=O)(=O)c1ccc(-c2ccccc2)cc1`, the activation was -0.731%. In the case of `Cc1ccccc1NC(=S)NC(=O)Cc1ccc(Cl)cc1`, the activation is 69.1% (active).

The values are drawn from PubChem BioAssay AID504660 (National Center for Advancing Translational Sciences (NCATS), 2011).
